According to PubChem BioAssay (Tox21):
Records with an inconclusive call do not appear. Entries that show only a call come without a potency. More than one record can exist for a structure, and the calls need not agree. Active and inactive are the calls of the source. The call rests on the fitted dose curve; in most records, active means well fitted activation curve with a large enough effect in the repeat runs; inconclusive means weak or mixed curves; inactive means flat fitted curve, though single readings scatter.

Assay: Caspase-3/7 induction in HepG2 cells by small molecules, qHTS assay (AID 1346978); further: nearly all actives have a fitted effect of over 15% in size
Conditions: HepG2 caspase-3/7 activation, Caspase-Glo luminescence, 17 h; series mostly up to 92.4 µM
Description: National Center for Advancing Translational Sciences [NCATS] NIH Chemical Genomics Center [NCGC] U.S. Environmental Protection Agency [EPA] National Institutes of Environmental Health Sciences [NIEHS] National Toxicology Program [NTP] Assay overview: Apoptosis is a process of programmed cell death and plays a central role in the development of multicellular organisms. It is a highly regulated process and induces cell death by activating caspases, which are the members of cysteine aspartic acid-specific protease (caspase) family. Caspases involved in apoptosis are classified by their mechanism of action as initiator caspases (caspase-2, -8, -9 and -10) and executioner caspases (caspase-3, -6, and -7). Inhibition of apoptosis results in number of cancers, autoimmune diseases, inflammatory diseases and viral infection. To identify small molecule compounds that induce apoptosis, a homogeneous, luminescent Caspase-Glo 3/7 assay was used. Wild type HepG2 cells were used to screen Tox21 libraries for identifying caspase-3/7 activity inducers.
Assay Protocol Summary: HepG2 cells were dispensed at 2,000 per well in 5uL of culture medium into white solid bottom 1536-well plates (Corning Life Sciences, Corning, NY) using a Multidrop Combi (Thermo Scientific, Waltham, MA) dispenser. The assay plates were incubated at 37 C and 5% CO2 for 5hr, and then 23nL of compounds dissolved in DMSO and positive control were transferred using a Pintool station (Wako, San Diego, CA). The assay plates were incubated at 37C and 5% CO2 for 17hr. For caspase-3/7 activity read, 4uL of Caspase-Glo 3/7 reagent (Promega Corporation, Madison, WI) was added to each well of the assay plates using Flying Reagent Dispenser (FRD, Aurora Discovery, San Diego, CA) and incubated the assay plates at room temperature for 30min. The luminescence signal was quantified using a ViewLux plate reader (Perkin Elmer, Shelton, CT).
Potency means the concentration at half of the fitted maximal effect.

| SMILES | Potency |
| --- | --- |
| CNC(=S)N(C)C | inactive |
| CCCCCCCCCCCC(=O)OC | inactive |
| Cc1ccc(S(=O)(=O)N=C=O)cc1 | inactive |
| COC(=O)c1cccnc1 | inactive |
| C=CC[N+](C)(C)CC=C | inactive |
| O=C1CCCC1 | inactive |
| CC(=O)Oc1ccc(C)cc1 | inactive |
| CC(CCO)CC(C)(C)C (stereo not given) | inactive |
| O=C1c2ccccc2CCc2ccccc21 | inactive |
| CN/C(=C\[N+](=O)[O-])NCCSCc1csc(CN(C)C)n1 | inactive |
| CC(=O)OCc1ccco1 | 60.8 µM (active) and inactive |
| O=C(O)c1ccccc1C(=O)O | inactive |
| CCCCCCCCCCO | inactive |
| CC(=O)CC(C)(C)O | inactive |
| C[C@]12CC[C@@H]3c4ccc(O)cc4CC[C@H]3[C@@H]1C[C@@H](O)[C@@H]2O | inactive |
| CC(C)CC(=O)CC(C)CC(C)C (stereo not given) | inactive |
| O=[N+]([O-])c1ccc2nc[nH]c2c1 | inactive |
| CC(O)CC(C)(C)O (stereo not given) | inactive |
| CN1C(=O)CC[C@H]1c1cccnc1 | inactive |
| CCO[Si](CCCN)(OCC)OCC | inactive |

| SMILES | Potency |
| --- | --- |
| CCNc1ccccc1 | inactive |
| Cc1ccc2ncccc2c1 | inactive |
| CCNC(=S)NCC | inactive |
| O=C(O)c1ccc(C(=O)O)c(C(=O)O)c1 | inactive |
| CC(C)c1cccc(C(C)C)c1 | inactive |
| CCOCC(=O)O | inactive |
| CCCCOC(=O)c1ccc(N)cc1 | inactive |
| CCCCCC(=O)O | inactive |
| COc1ccc(C)cc1N | inactive |
| Cc1ccc(C(C)C)c(O)c1 | inactive |
| CCc1ccccc1CC | inactive |
| CC1(C)NC(=O)NC1=O | inactive |
| COc1ccccc1OCC(O)CO (stereo not given) | inactive |
| CCNc1cccc(C)c1 | inactive |
| NC(=S)NNC(N)=S | inactive |
| CN(C)c1ccc(O)c2c1C[C@H]1C[C@H]3[C@H](N(C)C)C(=O)C(C(N)=O)=C(O)[C@@]3(O)C(=O)C1=C2O | inactive |
| CC(C)OP(=O)(CP(=O)(OC(C)C)OC(C)C)OC(C)C | inactive |
| CCCCCCCC=O | inactive |
| NCCN1CCNCC1 | inactive |
| O=C(O)Cn1c(=O)n(Cc2ccc(Br)cc2F)c(=O)c2ccc(Cl)cc21 | inactive |
